# Results reported in the supplement of paper PMC10933113.
# Test system: KeratinoSens (HaCaT ARE-luciferase) cells;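 active = curve rank above 3; inactive = curve rank 0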
# Assay: Nrf2/ARE luciferase activation call in qHTS KeratinoSens assay (1 = active, 0 = inactive)
row,SMILES,Nrf2/ARE luciferase activation call
1,CCCCCCn1cc[n+](C)c1.O=S(=O)([N-]S(=O)(=O)C(F)(F)F)C(F)(F)F,not active ARE inducer (skin sensitizer alert) (inactive)
2,CCC[N+]1(C)CCCC1.O=S(=O)([N-]S(=O)(=O)C(F)(F)F)C(F)(F)F,not active ARE inducer (skin sensitizer alert) (inactive)
3,CCCCn1cc[n+](C)c1.O=S(=O)([N-]S(=O)(=O)C(F)(F)F)C(F)(F)F,not active ARE inducer (skin sensitizer alert) (inactive)
4,O=C(O)c1ccccc1O.OCCN(CCO)CCO,not active ARE inducer (skin sensitizer alert) (inactive)
5,CCCC[N+](C)(C)C.O=S(=O)([N-]S(=O)(=O)C(F)(F)F)C(F)(F)F,not active ARE inducer (skin sensitizer alert) (inactive)
6,CCC(COC(=O)c1cc(OC)c(OC)c(OC)c1)(c1ccccc1)N(C)C.O=C(O)/C=C\C(=O)O (stereo unspecified),not active ARE inducer (skin sensitizer alert) (inactive)
7,CC[S+](CC)CC.O=S(=O)([N-]S(=O)(=O)C(F)(F)F)C(F)(F)F,not active ARE inducer (skin sensitizer alert) (inactive)
8,C[N+](C)(C)CCO.O=S(=O)([N-]S(=O)(=O)C(F)(F)F)C(F)(F)F,not active ARE inducer (skin sensitizer alert) (inactive)
9,CCC[n+]1ccn(C)c1C.O=S(=O)([N-]S(=O)(=O)C(F)(F)F)C(F)(F)F,not active ARE inducer (skin sensitizer alert) (inactive)
10,CCCCCCCCCCCCCCCCCC(=O)[O-].OCC[NH+](CCO)CCO,active ARE inducer (skin sensitizer alert)
11,CCCC[N+]1(C)CCCCC1.O=S(=O)([N-]S(=O)(=O)C(F)(F)F)C(F)(F)F,not active ARE inducer (skin sensitizer alert) (inactive)
12,CC(=O)[O][Cr]([OH])[O]C(C)=O.CC(=O)[O][Cr]([OH])[O]C(C)=O.CC(=O)[O][Cr]([O]C(C)=O)[O]C(C)=O,not active ARE inducer (skin sensitizer alert) (inactive)
13,CCCCCCCCCCCCCC[P+](CCCCCC)(CCCCCC)CCCCCC.O=S(=O)([N-]S(=O)(=O)C(F)(F)F)C(F)(F)F,not active ARE inducer (skin sensitizer alert) (inactive)
14,CCCn1cc[n+](C)c1.O=S(=O)([N-]S(=O)(=O)C(F)(F)F)C(F)(F)F,not active ARE inducer (skin sensitizer alert) (inactive)
15,C[C@H](CN1CCOCC1)C(C(=O)N1CCCC1)(c1ccccc1)c1ccccc1.O=C(O)[C@H](O)[C@@H](O)C(=O)O,not active ARE inducer (skin sensitizer alert) (inactive)
16,CCC[N+]1(C)CCCCC1.O=S(=O)([N-]S(=O)(=O)C(F)(F)F)C(F)(F)F,not active ARE inducer (skin sensitizer alert) (inactive)
17,CCCC[P+](CC)(CCCC)CCCC.CCOP(=O)([O-])OCC,not active ARE inducer (skin sensitizer alert) (inactive)
18,CCCC[N+](C)(CCCC)CCCC.O=S(=O)([N-]S(=O)(=O)C(F)(F)F)C(F)(F)F,not active ARE inducer (skin sensitizer alert) (inactive)

row,SMILES,Nrf2/ARE luciferase activation call
1,CCCCCCCCCCCCOS(=O)(=O)O.OCCN(CCO)CCO,not active ARE inducer (skin sensitizer alert) (inactive)
2,CC[N+]1(C)CCCC1.O=S(=O)([N-]S(=O)(=O)C(F)(F)F)C(F)(F)F,not active ARE inducer (skin sensitizer alert) (inactive)
3,CCn1cc[n+](C)c1C.O=S(=O)([N-]S(=O)(=O)C(F)(F)F)C(F)(F)F,not active ARE inducer (skin sensitizer alert) (inactive)
4,CC[S+](C)CC.O=S(=O)([N-]S(=O)(=O)C(F)(F)F)C(F)(F)F,not active ARE inducer (skin sensitizer alert) (inactive)
5,CC(C)=CCN1CC[C@@]2(C)c3cc(O)ccc3C[C@@H]1[C@@H]2C.O=C(O)CCC(=O)O,not active ARE inducer (skin sensitizer alert) (inactive)
6,CCCCCCCCCCCC(=O)O.OCCN(CCO)CCO,not active ARE inducer (skin sensitizer alert) (inactive)
7,CCN(C)C(=O)Oc1cccc([C@H](C)N(C)C)c1.O=C(O)[C@@H](O)[C@H](O)C(=O)O,not active ARE inducer (skin sensitizer alert) (inactive)
8,C[C@H]1[C@@H]2Cc3ccc(O)cc3[C@@]1(C)CCN2C.C[C@H]1[C@@H]2Cc3ccc(O)cc3[C@@]1(C)CCN2C.O=C(O)/C=C/C(=O)O,not active ARE inducer (skin sensitizer alert) (inactive)
9,O=C(O)/C=C\C(=O)O.c1ccc2nc(N3CCNCC3)ccc2c1,not active ARE inducer (skin sensitizer alert) (inactive)
10,O=C(O)c1ccccc1O.Oc1cccc2cccnc12,not active ARE inducer (skin sensitizer alert) (inactive)
11,CCCC[N+]1(C)CCCC1.O=S(=O)([N-]S(=O)(=O)C(F)(F)F)C(F)(F)F,not active ARE inducer (skin sensitizer alert) (inactive)
12,O=C(O)CC(O)(CC(=O)O)C(=O)O.Oc1cccc2cccnc12,active ARE inducer (skin sensitizer alert)
13,CCCCn1cc[n+](C)c1C.O=S(=O)([N-]S(=O)(=O)C(F)(F)F)C(F)(F)F,not active ARE inducer (skin sensitizer alert) (inactive)
14,CCCCCCn1cc[n+](C)c1.O=S(=O)([O-])C(F)(F)F,not active ARE inducer (skin sensitizer alert) (inactive)
15,CCn1cc[n+](C)c1.O=S(=O)([N-]S(=O)(=O)C(F)(F)F)C(F)(F)F,not active ARE inducer (skin sensitizer alert) (inactive)
16,O=C(O)/C=C/C(=O)O.O=C(O)/C=C/C(=O)O.c1ccc(CN2CCNCC2)cc1,not active ARE inducer (skin sensitizer alert) (inactive)
17,CCCCCCCCn1cc[n+](C)c1.O=S(=O)([N-]S(=O)(=O)C(F)(F)F)C(F)(F)F,not active ARE inducer (skin sensitizer alert) (inactive)
18,CCN(CC)CCc1c[nH]c2ccccc12.CCN(CC)CCc1c[nH]c2ccccc12.O=C(O)/C=C/C(=O)O,not active ARE inducer (skin sensitizer alert) (inactive)
